This is an account of results in ChEMBL document CHEMBL3988442, “University of Dundee, Small-Polar-MMV Screening Library” (2021).

What all share (parameters): scale not given: direction of the effect not stated beside the values
The target of assay [1] is Protein translocase subunit SecA (Escherichia coli (strain K12)) (UniProt P10408). In words: Assay to Identify E. coli SecA ATPase Inhibitors. The assay is classed as functional. As to conditions: 30 µM.
Assay [2] concerns the target T1, Ubiquitin-activating enzyme e1, putative (Leishmania donovani (strain BPK282A1)) (UniProt E9BSI1).
T1 sequence (whole entry): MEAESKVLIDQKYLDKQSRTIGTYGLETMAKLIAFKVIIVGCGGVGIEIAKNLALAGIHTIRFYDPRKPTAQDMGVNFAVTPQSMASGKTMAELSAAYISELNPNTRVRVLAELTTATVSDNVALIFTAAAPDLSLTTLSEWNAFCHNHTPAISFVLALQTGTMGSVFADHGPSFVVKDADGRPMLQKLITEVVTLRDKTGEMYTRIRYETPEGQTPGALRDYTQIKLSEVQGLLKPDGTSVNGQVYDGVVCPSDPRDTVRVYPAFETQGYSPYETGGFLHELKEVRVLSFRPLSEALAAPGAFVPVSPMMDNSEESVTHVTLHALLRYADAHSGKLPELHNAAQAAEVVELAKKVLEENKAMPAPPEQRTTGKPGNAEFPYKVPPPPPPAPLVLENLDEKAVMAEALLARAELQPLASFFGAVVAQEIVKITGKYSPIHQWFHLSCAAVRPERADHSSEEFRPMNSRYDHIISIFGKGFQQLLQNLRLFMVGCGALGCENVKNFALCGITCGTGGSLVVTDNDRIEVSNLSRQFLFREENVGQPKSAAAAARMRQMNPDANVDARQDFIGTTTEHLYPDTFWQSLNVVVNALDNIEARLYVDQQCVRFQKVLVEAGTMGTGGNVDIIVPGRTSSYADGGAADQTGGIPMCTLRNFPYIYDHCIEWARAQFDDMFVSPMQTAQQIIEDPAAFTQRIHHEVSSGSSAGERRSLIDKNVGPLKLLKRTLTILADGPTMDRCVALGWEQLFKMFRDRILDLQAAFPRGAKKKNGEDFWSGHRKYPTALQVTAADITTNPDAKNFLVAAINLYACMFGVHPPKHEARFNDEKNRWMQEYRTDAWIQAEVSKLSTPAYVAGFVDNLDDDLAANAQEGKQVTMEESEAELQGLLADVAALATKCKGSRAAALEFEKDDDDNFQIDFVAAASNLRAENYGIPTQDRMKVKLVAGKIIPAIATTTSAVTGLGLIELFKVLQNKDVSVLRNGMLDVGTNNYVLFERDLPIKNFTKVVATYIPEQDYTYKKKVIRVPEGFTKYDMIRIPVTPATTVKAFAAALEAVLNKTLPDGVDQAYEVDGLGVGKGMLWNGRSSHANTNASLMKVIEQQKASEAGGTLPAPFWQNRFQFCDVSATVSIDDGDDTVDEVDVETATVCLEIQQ
Nature of the assay: Leishmania donovani Ubiquitin Activating Enzyme (LdE1). It is filed as functional. The settings on record: 30 µM.

Assay [3] deals with AMP-activated protein kinase, AMPK (Homo sapiens) (UniProt P54646+O43741+P54619+Q9UGJ0+Q9Y478+Q13131+Q9UGI9). In words: AMP-dependent Kinase enzyme assay. An in vitro enzyme assay that detects ADP turnover that is directly proportional to AMPK activity. This uses naive AMPK that is activated during the assay with MK-8722. The assay is classed as functional. The settings on record: 30 µM.

In assay [4] the target is Sialic acid-binding Ig-like lectin 9 (Homo sapiens) (UniProt Q9Y336). In words: Hs-Siglec9 ALPHAscreen SOP 20170721. As to conditions: 10 µM. In general terms: Alpha assays give light when donor and acceptor beads are brought close together.
Sialic acid-binding Ig-like lectin 9 (Homo sapiens), sequence (Q9Y336 whole entry): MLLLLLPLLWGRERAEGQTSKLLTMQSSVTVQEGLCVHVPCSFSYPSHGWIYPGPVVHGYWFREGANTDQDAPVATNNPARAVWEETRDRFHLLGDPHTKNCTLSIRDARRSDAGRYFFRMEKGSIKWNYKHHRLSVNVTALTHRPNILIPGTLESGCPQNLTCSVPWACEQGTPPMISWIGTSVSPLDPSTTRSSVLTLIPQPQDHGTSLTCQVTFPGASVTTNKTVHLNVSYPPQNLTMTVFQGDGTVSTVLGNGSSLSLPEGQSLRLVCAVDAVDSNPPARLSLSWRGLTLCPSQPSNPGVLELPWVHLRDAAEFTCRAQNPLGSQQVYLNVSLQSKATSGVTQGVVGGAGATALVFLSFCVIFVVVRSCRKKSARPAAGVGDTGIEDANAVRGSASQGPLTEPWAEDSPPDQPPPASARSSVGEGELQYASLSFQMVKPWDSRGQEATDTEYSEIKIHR
The test system of assay [5] is Trypanosoma cruzi. Nature of the assay: Trypanosoma cruzi phosphomannomutase and mannose-1-phosphate guanylyltransferase assay. The assay is classed as functional. As to conditions: 10 µM.
Assay [6] deals with T2, Arginase-2, mitochondrial (Homo sapiens) (UniProt P78540).
T2 sequence (whole entry): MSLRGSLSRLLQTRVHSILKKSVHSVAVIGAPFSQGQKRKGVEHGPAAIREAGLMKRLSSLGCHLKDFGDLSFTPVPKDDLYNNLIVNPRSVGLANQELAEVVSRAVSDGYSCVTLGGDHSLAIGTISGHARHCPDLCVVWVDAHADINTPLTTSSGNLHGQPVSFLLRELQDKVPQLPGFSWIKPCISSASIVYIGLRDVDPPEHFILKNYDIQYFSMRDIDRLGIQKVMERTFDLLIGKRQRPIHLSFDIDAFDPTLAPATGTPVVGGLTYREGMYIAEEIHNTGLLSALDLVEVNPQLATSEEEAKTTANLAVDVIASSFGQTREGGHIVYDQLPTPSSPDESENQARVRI
Nature of the assay: in vitro enzyme assay to detect the production of urea directly proportional to the activity of Arginase II. Also: in the data most compounds retested in dose-response had high values. The assay is classed as functional. As to conditions: 33.3 µM.

Assay [7] has as its target T3, Proteasome subunit beta (Trypanosoma cruzi) (UniProt O96673).
T3 sequence (whole entry): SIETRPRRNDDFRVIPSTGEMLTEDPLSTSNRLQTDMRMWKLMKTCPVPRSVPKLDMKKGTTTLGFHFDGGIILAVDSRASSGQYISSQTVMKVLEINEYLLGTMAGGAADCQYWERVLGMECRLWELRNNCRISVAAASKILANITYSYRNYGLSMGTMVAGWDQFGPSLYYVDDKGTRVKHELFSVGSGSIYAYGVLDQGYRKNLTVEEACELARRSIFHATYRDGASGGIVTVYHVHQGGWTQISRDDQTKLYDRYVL
In words: Trypanosoma cruzi proteasome chymotrypsin-like activity (TcProtChymo) assay. Also: in the data most compounds retested in dose-response had high values. The assay is classed as functional. As to conditions: 9.37 µM.

The species entered for assay [8] is Homo sapiens. Nature of the assay: To identify inhibition of the IFN signalling (Jak-Stat) pathway via expression of an eGFP reporter gene under the control of an IFN-stimulated response element (ISRE) containing MxA promoter. The assay is classed as functional. As to conditions: 30 µM. A general note: A reporter such as luciferase makes a cellular process visible.

Assay [9] concerns the target T4, Tyrosyl-tRNA synthetase, putative (Trypanosoma cruzi (strain CL Brener)) (UniProt Q4DSP6).
T4 sequence (whole entry): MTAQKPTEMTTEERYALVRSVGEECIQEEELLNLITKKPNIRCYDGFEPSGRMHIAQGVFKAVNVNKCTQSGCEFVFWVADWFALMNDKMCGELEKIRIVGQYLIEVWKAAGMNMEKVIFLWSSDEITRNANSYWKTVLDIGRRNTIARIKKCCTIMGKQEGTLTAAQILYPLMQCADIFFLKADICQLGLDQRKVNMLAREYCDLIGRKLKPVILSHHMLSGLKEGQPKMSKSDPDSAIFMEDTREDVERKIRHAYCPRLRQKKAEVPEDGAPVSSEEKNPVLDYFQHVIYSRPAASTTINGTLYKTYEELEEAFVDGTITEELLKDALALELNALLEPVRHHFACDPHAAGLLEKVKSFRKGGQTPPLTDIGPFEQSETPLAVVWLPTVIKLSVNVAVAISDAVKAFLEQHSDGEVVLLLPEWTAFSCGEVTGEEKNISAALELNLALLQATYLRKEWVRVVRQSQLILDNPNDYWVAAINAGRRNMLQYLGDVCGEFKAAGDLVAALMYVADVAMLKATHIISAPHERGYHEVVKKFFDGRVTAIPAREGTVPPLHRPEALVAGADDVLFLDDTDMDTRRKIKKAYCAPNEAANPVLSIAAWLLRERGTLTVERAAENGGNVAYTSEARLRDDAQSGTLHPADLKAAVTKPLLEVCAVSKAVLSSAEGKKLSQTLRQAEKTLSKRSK
Nature of the assay: Trypanosoma cruzi tyrosyl tRNA synthetase (TcYRS) _High Tyrosine SOP. Also: in the data most compounds retested in dose-response had high values. It is filed as functional. The settings on record: 30 µM.

Assay [10] deals with T4, Tyrosyl-tRNA synthetase, putative (Trypanosoma cruzi (strain CL Brener)). Nature of the assay: Trypanosoma cruzi tyrosyl tRNA synthetase (TcYRS) SOP. It is filed as functional. The settings on record: 30 µM.
Assay [11] addresses Chromo domain-containing protein 1 (Saccharomyces cerevisiae (strain ATCC 204508 / S288c) (Baker's yeast)) (UniProt P32657). In words: ScCHD-1 Enzyme Inhibition Assay. Also: in the data most compounds retested in dose-response had high values. It is filed as functional. As to conditions: 30 µM.

For some of these results: Results with a measured potency or affinity are listed apart.

Chromo domain-containing protein 1 (Saccharomyces cerevisiae (strain ATCC 204508 / S288c) (Baker's yeast)), sequence (P32657 whole entry, the tested form may be a part): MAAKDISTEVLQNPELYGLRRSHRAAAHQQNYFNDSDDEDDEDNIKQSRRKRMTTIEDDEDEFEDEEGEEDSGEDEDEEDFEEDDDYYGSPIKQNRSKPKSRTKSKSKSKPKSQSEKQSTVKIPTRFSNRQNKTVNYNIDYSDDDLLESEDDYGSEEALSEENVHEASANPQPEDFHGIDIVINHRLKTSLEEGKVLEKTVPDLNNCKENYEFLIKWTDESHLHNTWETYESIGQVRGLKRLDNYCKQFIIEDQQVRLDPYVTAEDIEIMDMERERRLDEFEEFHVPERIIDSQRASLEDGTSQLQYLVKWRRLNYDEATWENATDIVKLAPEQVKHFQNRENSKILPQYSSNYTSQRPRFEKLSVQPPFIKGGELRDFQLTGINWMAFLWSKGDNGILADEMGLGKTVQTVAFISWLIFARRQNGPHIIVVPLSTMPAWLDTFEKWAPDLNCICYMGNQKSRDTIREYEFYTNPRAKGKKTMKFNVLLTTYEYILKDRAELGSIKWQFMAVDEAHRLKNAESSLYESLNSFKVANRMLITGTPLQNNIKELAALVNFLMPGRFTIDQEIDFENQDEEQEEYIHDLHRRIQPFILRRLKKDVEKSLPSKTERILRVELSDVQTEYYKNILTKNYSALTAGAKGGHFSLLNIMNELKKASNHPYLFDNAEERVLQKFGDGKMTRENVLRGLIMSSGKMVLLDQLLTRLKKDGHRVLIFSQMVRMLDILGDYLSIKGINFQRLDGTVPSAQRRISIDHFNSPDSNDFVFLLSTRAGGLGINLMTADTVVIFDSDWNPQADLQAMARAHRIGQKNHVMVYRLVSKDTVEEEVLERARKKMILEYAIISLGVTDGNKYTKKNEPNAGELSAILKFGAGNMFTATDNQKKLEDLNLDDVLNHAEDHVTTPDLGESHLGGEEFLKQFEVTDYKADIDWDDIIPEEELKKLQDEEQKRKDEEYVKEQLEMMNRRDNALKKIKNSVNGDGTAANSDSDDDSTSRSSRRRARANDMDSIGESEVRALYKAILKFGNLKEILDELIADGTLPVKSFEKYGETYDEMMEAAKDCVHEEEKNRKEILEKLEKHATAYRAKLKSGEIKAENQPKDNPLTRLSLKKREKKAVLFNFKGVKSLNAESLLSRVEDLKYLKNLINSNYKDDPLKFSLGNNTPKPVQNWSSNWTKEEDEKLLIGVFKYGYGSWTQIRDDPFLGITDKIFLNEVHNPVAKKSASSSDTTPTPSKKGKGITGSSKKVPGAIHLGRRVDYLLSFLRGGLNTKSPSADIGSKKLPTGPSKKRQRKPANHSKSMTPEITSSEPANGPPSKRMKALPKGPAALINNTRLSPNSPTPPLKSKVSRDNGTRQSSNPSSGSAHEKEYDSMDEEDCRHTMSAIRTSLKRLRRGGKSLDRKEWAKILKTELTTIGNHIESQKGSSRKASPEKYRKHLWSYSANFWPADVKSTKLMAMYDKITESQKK
Protein translocase subunit SecA (Escherichia coli (strain K12)), sequence (P10408 whole entry): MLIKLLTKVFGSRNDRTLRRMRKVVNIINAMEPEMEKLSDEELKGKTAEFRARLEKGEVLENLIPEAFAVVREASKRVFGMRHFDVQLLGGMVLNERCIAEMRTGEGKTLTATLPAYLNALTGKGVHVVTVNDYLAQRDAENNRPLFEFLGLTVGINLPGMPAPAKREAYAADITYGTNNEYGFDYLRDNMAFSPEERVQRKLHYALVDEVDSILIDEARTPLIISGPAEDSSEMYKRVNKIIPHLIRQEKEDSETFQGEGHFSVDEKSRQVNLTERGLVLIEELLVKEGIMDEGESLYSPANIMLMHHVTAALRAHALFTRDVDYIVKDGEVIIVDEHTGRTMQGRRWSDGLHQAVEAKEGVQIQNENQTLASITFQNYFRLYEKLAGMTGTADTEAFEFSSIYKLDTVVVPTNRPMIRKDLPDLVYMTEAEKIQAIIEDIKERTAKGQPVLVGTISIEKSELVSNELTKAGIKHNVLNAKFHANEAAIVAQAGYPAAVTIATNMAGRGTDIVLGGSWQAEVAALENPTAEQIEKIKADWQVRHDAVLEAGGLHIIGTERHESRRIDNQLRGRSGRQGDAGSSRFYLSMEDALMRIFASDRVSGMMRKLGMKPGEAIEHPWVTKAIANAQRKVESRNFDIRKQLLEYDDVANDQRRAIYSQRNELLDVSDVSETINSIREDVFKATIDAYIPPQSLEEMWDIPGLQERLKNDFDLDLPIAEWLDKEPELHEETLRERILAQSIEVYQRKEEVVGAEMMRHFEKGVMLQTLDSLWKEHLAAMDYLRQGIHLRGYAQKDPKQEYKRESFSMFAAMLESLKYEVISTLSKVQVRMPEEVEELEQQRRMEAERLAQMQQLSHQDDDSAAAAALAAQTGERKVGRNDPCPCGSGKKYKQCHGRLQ

In the case of `O=C(c1ccnnc1)N1C[C@H](Oc2cccnc2)[C@H]2OCCC[C@H]21`, the Percent Effect was -5.64% in [1]; 0% in [2]; -1.06% in [3]; -4.69% in [4]; 0.781% in assay [5]; -0.417% in assay [6]. The Percent Effect was 4.65% in [7]; -14.6% in [8]; 11.9% in assay [9]; 15.8% in assay [10]; -3.24% in assay [11].

Regarding `CCn1ncc2c1CCCC2NCc1cc(Cl)c(OC)c(OC)c1` (stereo unspecified), the Percent Effect in assay [1] is -5.26%; in [2], 12.7%; in assay [3], -8.16%; in assay [4], 14.8%; in assay [5] it was 3.31%; in [6], 3.04%. For the same molecule, the Percent Effect in [7] is -0.901%; in [8], 66.8%; in assay [9], 9.36%; in [10] it was 21.5%; in [11], -6.2%.

On to `CO[C@@H]1CC[C@H]2[C@H]1OCCN2C(=O)C1=CCCC1`, for which the Percent Effect in assay [1] is -3.13%; in assay [2], 10.4%; in [3], -1.31%; in assay [4] it was -0.155%; in assay [5] it was -4.83%; in assay [6] it was 16.1%. Besides, the Percent Effect in assay [7] is 7.49%; in assay [8], -1.44%; in assay [9], -2.12%; in assay [10], 14.1%; in assay [11] it was -6.88%.

As for `Cc1cc(C(=O)N2CC[C@@H]3CN(c4ncccn4)CCO[C@@H]3C2)c(C)o1`, the Percent Effect in assay [1] was -0.56%; in assay [2], 16.2%; in assay [3] it was -3.77%; in [4], -14.6%; in assay [5] it was 0.0978%; in assay [6], 6.69%. Moreover, the Percent Effect in assay [7] was 29%; in assay [8] it was -4.39%; in [9] it was 6.49%; in assay [10], 20.5%; in assay [11], -4.19%.

Regarding `CCNC(=O)N(C)Cc1ccc(SC)c(OC)c1`, the Percent Effect in assay [1] is -3.35%; in assay [2], 21.6%; in [3], -5.93%; in assay [4], 0.171%; in [5], 4.49%; in [6], 7.92%. The Percent Effect in [7] is 9.72%; in [8] it was -1.36%; in [9], 7.92%; in [10] it was 3.66%; in assay [11], 92.2%.

Turning to `CC1CCN(CCNC(=O)c2ccccc2N2CCOCC2)CC1`, the Percent Effect in assay [1] is 0.622%; in [2], 11%; in assay [3], -2.96%; in assay [4], 1.48%; in [5], -1.98%; in [6], -2.79%. Further, the Percent Effect was 24.1% in assay [7]; 5.31% in assay [8]; 13.5% in assay [9]; 16.1% in assay [10]; -2.45% in assay [11].

As to `Cc1noc(CN(Cc2ccc3c(c2)OCO3)C2CCCC2)n1`, the Percent Effect in assay [1] is -1.22%; in [2], 10.8%; in assay [3] it was -9.58%; in [4], 6.53%; in [5], -1.04%; in assay [6] it was -12%. For the same molecule, the Percent Effect was 6.67% in [7]; 29.7% in [8]; 3.45% in assay [9]; 3.7% in assay [10]; -9.8% in [11].

For `Cc1cccc(Cn2c3c(ccc2=O)CCN(Cc2ccoc2)CC3)n1`, the Percent Effect was -0.765% in assay [1]; 8.22% in assay [2]; -3.21% in [3]; 11.9% in assay [4]; 7.54% in assay [5]; -14% in assay [6]. Besides, the Percent Effect in assay [7] was 10.5%; in assay [8], 6.67%; in assay [9], 4.17%; in assay [10], 6.17%; in [11] it was -3.8%.

With `Cc1cnn(C2CN(Cc3nc(C(C)(C)C)no3)C2)c1`, the Percent Effect in assay [1] is -0.455%; in assay [2] it was 23.4%; in [3], -7.8%; in [4] it was -0.55%; in assay [5], 3.56%; in [6], 2.49%. In addition, the Percent Effect in assay [7] was 7.09%; in assay [8], 29.8%; in [9] it was 8.74%; in assay [10] it was 14.6%; in assay [11] it was -6.23%.

As to `CCCNC(=O)CNC(=O)CCc1ccccc1Br`, the Percent Effect is 0.865% in assay [1]; 6.94% in [2]; -6.34% in assay [3]; -5.04% in assay [4]; 1.85% in assay [5]; 13.7% in assay [6]. The Percent Effect was 18.1% in [7]; -8.19% in assay [8]; 2.1% in assay [9]; 7.69% in assay [10]; -2.27% in assay [11].

Regarding `COc1ncccc1C(=O)NCC1Cc2ccccc2O1` (stereo unspecified), the Percent Effect is -0.887% in [1]; 5.48% in [2]; 2.87% in [3]; 0.0975% in assay [4]; -1.76% in assay [5]; 1.36% in assay [6]. Also, the Percent Effect is 21.3% in assay [7]; -1.66% in [8]; 4.3% in assay [9]; 12.5% in assay [10]; -7.46% in [11].
